Bioassay records as filed in PubChem BioAssay.
ATXN viability – Viability Counterscreen for Primary qHTS for Inhibitors of ATXN expression | Potency, µM (highest dose often 56.7 µM), hits mostly cytotoxic | 0.49% of 400,000 active | AID 651635, 2014 | S2 cells (HEK-293 line with an ATXN2-luciferase reporter) viability, CellTiter-Fluor protease fluorescence, 24 h; also: nearly all actives have a fitted effect of over 40% in size
USP1 inh – Inhibitors of USP1/UAF1: Primary Screen. recombinant USP1/UAF1, Ub-Rhodamine cleavage fluorescence. Ubiquitin carboxyl-terminal hydrolase 1 (Homo sapiens), O94782. Potency, µM (highest dose often 57.1 µM), hits mostly inhibitors. 0.23% of 390,000 active; also: nearly all actives have a fitted effect of over 60% in size
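In this screen, compounds sit with the deubiquitinase complex (1nM) for 15 min at room temperature before Ub-Rho is added at 150nM final. Fluorescence rise is then followed for 6 reads every 60 seconds.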
IL-1B inflam inh – qHTS for Inhibitors of Inflammasome Signaling: IL-1-beta AlphaLISA Primary Screen | activity change, % at 57.5 µM | 4.7% of 360,000 active | THP-1 LPS/ATP IL-1B secretion, AlphaLISA, 16 h; stronger effect = lower value; in the data active = activity change below about -50%; inconclusive = mostly about -30% to -49%
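Secreted IL-1B measured by AlphaLISA bead assay after 16 h compound exposure of THP-1 cells; compounds (final up to 57.5 uM) added 1 h before LPS (250 ng/mL) and ATP (1.25 mM) stimulation; lower signal means less secretion.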
USP2a block – qHTS Assay for Inhibitors of Ubiquitin-specific Protease USP2a Using CHOP2 as the Reporter. 0.01% of 330,000 active. Potency, µM (series often up to 38.3 µM), actives largely listed as inhibitors. USP2 core, Ub-CHOP2 coupled fluorogenic reporter, 485/531. AID 463254, 2010
Target sequence (O75604 whole entry, looked up): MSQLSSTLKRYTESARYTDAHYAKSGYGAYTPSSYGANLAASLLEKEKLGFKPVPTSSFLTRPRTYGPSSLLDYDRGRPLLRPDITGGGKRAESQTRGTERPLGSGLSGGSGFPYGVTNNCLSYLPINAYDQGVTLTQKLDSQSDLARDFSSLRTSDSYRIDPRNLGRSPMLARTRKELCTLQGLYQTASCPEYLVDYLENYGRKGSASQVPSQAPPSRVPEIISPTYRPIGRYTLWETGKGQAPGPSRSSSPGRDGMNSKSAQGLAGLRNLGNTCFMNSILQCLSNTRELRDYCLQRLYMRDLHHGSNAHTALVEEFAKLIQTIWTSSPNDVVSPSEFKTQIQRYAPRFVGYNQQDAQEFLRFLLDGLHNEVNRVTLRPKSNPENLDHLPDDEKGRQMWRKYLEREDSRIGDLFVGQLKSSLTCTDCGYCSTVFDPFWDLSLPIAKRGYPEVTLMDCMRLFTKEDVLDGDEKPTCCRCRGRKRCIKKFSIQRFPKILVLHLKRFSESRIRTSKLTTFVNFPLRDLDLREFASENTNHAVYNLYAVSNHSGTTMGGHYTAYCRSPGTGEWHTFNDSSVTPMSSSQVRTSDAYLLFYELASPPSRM
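USP2 core (10nM final) preincubated 30min RT with compound in 20mM Tris-HCl pH 8.0, 2mM CaCl2, 2mM beta-mercaptoethanol, 0.05% CHAPS; 25nM Ub-CHOP2 plus 25nM reporter substrate added, fluorescence (Ex485/Em531) read after 60min.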
ATXN2 expr inh – Primary qHTS for Inhibitors of ATXN expression; HEK-293 ATXN2-luciferase reporter, luminescence, 24 h; Potency, µM (highest dose often 57 µM), most hits filed as inhibitors; 0.72% of 360,000 active; also: nearly all actives have a fitted effect of over 55% in size
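ATXN2-luciferase reporter cells (luciferase flanked by upstream and downstream ATXN2 gene portions) were treated 24 h at 37 °C with compounds at up to 57 uM. SteadyGlo luminescence gave expression; GF-AFC fluorescence gave viability.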
A number is an active result; - = inactive; ? = inconclusive; . = no result given; [ ] = dose if it differs, or a comment. This is a sample that favours compounds with a hit; in the whole collection about 4.8% have one here. Unless noted, calls follow the shape of the dose curve; as a rule, active = well fitted curve in the direction sought with a large enough effect; inconclusive = small, poorly fitted or top-dose-only effect, or another doubt; inactive = no such curve, though single readings can be large; an effect the other way counts as inactive or inconclusive.

SMILES | ATXN viability | USP1 inh | IL-1B inflam inh | USP2a block | ATXN2 expr inh
Cc1ccc(Nc2nc(-c3c(C)nc4ncccn34)cs2)cc1 | ? | - | -98 | - | -
Cc1ccc2nc(NC(=O)c3ccc(OCC4CCCO4)cc3)sc2c1 (centres undefined) | - | - | -110 | - | -
COc1ccc(COCC(O)CN2CCC(CN3C(=O)c4cccc5cccc(c45)C3=O)CC2)cc1OC (centres undefined) | ? | - | -88.2 | - | -
Cc1ccc(S(=O)(=O)N2[C@H](CC(=O)c3ccc(F)cc3)OC[C@@H]2C)cc1 | . | . | - | . | .
CC1(C(=O)NCCC#N)CCN1C(=O)CC(c1ccccc1)c1ccccc1 (centres undefined) | - | . | -50 | . | -
COc1cc(C(C)n2nnc3ccccc32)ccc1O (centres undefined) | - | - | - | . | .
COc1cc(CN2CCNC(=O)C2CC(=O)NC2CCC2)cc(OC)c1 (centres undefined) | - | - | - | - | .
Cc1cccc(NCc2ccc(Br)cc2)n1 | - | - | -62 | - | -
CCC(=O)N1CCN(c2ccc(NC(=O)COc3ccccc3Cl)cc2)CC1 | - | - | -55 | - | -
O=C(CCn1c(=O)c2ccccc2n(CC(=O)Nc2ccc(F)cc2)c1=O)NCCc1ccccc1 | - | - | . | . | -
Cc1[nH]nc(-c2cccnc2)c1N=NN(C)C | . | - | -104 | . | -
CC(=O)OC(C)OC(=O)C(C)c1ccc(-c2ccccc2)c(F)c1 (centres undefined) | - | . | . | . | -
O=c1cc(N2CCCCC2)c(-c2ccccc2)nn1Cc1ccc(Cl)cc1 | - | - | - | - | -
Cc1ccc(NC(=O)c2ncn(CCCN3CCN(Cc4cccc5ccccc45)CC3)n2)cc1C | 32µM | - | -52 | . | ?
CC1(C(=O)NCc2ccco2)Cc2c(-c3cccc(C(N)=O)c3)ccnc2O1 (centres undefined) | - | . | -57 | . | -
CCC1C(=O)NCCN1Cc1ccc2c(c1)CN(Cc1ccc3c(c1)OCCO3)CCO2 (centres undefined) | - | . | . | . | .
CCOC(=O)c1ccc(NC(=O)CCc2nc(-c3ccc(Cl)cc3)no2)cc1 | - | - | - | - | -
CCN1C(=NCc2cc(OC)c(OC)c(OC)c2)N[C@@H](c2cccc(F)c2)C(C(=O)OC)=C1C | . | . | . | - | .
COCCCN1CCN(C2Cc3ccccc3Sc3ccc(Cl)cc32)CC1 (centres undefined) | ? | - | - | - | ?
O=[N+]([O-])c1cccc(-c2csc(N/N=C/c3cccc(O)c3)n2)c1 | ? | - | -168 | - | ?
CCCN(C(=O)c1cccs1)c1nnc(-c2ccncc2)s1 | - | - | -50 | - | -
CC(C)OC(=O)c1c(NC(=O)c2cccc(C(F)(F)F)c2)sc2c1CCCC2 | . | - | . | . | .
CCCCc1c(-c2cccc(OC)c2)ncn1CCc1ccccc1OC | . | . | -96 | . | 22µM
CC(=O)NC(c1cccc(F)c1)c1nc(/C=C/c2ccccc2)cs1 (centres undefined) | - | . | - | . | -
S=C(NCc1ccco1)Nc1ccc(Cl)cc1 | - | - | - | - | -
SMILES | ATXN viability | USP1 inh | IL-1B inflam inh | USP2a block | ATXN2 expr inh
COc1ccc(C(=O)/C(C#N)=N/Nc2cccc([N+](=O)[O-])c2)cc1 | 11µM | - | - | - | .
O=C1C(=C(I)I)c2ccccc2-c2ccccc21 | . | 28µM | -101 | . | ?
COCCNc1oc(/C=C/c2cccc(OC)c2)nc1S(=O)(=O)c1ccccc1 | - | - | - | . | .
Cc1cc[n+](C(C)C(=O)c2ccc(-c3ccccc3)cc2)cc1 (centres undefined) | - | - | -57.9 | - | ?
COc1cc(OC)c2c(-c3ccccc3)cc(=O)oc2c1C(CCN1CCCCC1)c1ccc2c(c1)OCO2 (centres undefined) | ? | - | - | - | -
CN(C)C(CNc1ncnc2sc3c(c12)CCCCC3)c1ccco1 (centres undefined) | - | - | -51 | - | -
CCCN1CCc2c(sc(NC(=O)c3ccc(S(=O)(=O)N4CCN(C(=O)OCC)CC4)cc3)c2C(N)=O)C1 | ? | ? | -98 | - | ?
Clc1ccc(CNCCCSc2ncccn2)cc1Cl | - | - | -62 | - | -
COc1cc2nc(N(C)C)c(CNC3CCOC(C)(C)C3)cc2c(OC)c1OC (centres undefined) | - | . | . | . | .
Cc1cc(Br)ccc1NC(=O)CN(C)C(=O)CSCc1ccccc1 | - | - | -52 | - | -
O=C(NCC1CCOCC1)c1ccc(-c2ccc(F)c(F)c2)c2ccoc12 | - | . | -92 | . | -
CN(C)[C@@H]1C(=O)C(C(N)=O)=C(O)[C@@]2(O)C(=O)C3=C(O)c4c(O)cccc4C[C@H]3C[C@@H]12 | - | . | . | . | -
COc1ccc2ccccc2c1CN1CCCC(n2cc(C(=O)N3CCCC3)nn2)C1 (centres undefined) | - | . | . | . | .
O=C(Cn1c(=O)c2ccccc2n(CC(=O)Nc2ccc(F)cc2F)c1=O)NCCc1ccccc1 | - | - | . | . | -
N=C1SC(=Cc2ccc(-c3ccc4c(c3)C(=O)NC4=O)o2)C(=O)N1c1ccc(Br)cc1 | . | . | . | . | -
COc1cc(C2NC(=O)NC(C)=C2C(=O)OC(C)(C)C)ccc1OCC(N)=O (centres undefined) | . | - | - | - | .
O=C(NCc1nc(-c2ccc(C(F)(F)F)cc2)no1)Nc1cc(Cl)cc(Cl)c1 | ? | - | -94 | - | ?
COc1ccccc1/C=C/[C@@H]1C[C@H]2CN(Cc3cccc(Cl)c3)C(=O)[C@]23CCCN13 | - | - | - | - | .
O=c1c2ccc(F)cc2sn1-c1ccccc1 | 20µM | ? | -106 | . | ?
O=C(c1nn2c(C(F)(F)F)cc(-c3ccccc3)nc2c1Cl)N1CCN2CCCC2C1 (centres undefined) | - | - | -64 | - | -
OCCCCNCc1ccc(OCc2ccc(Cl)cc2Cl)cc1 | 25µM | - | -101 | - | 25µM
O=C(NCc1ccccn1)c1cnn(-c2nccc(-c3cc4ccccc4o3)n2)c1C1CC1 | - | . | . | . | .
O=[N+]([O-])c1ccc(N2CCN(Cc3ccc4c(c3)OCO4)CC2)nc1 | - | - | - | - | -
CC1CN(c2ccc([N+](=O)[O-])nc2)CC(C)O1 (centres undefined) | ? | - | - | - | -
Cc1ccc2sc(N(CCCN(C)C)C(=O)CCS(=O)(=O)c3ccccc3)nc2c1C | . | ? | -92.8 | - | ?
C[C@H]1CN([C@@H](C)CO)C(=O)c2cc(Br)cnc2O[C@H]1CN(C)C(=O)C1CCC1 | - | - | - | . | -
COc1ccc(C)cc1Nc1n[n+](-c2ccccc2)c(-c2ccc(OC)c(OC)c2OC)s1 | ? | - | - | - | ?
COc1ccc(Nc2nc(N3CCCCC3)nc3ccccc23)c(OC)c1 | ? | - | -62.4 | - | ?
FC(F)Sc1ccc(NC(=S)NCc2ccccc2)cc1 | - | ? | -92.0 | - | -[11.3 µM]
